# Laboratory results reported in PubChem BioAssay (Tox21).
# Results filed as inconclusive are left out. Where a call stands in place of a potency, no number is given. A number with no mark means an inactive call. Calls of active or inactive are those of the source. Unless noted, the call rests on the fitted dose curve; in most records, active means well fitted curve in the direction sought with a large enough effect in the repeat runs; inconclusive means weak or mixed curves; inactive means no such curve, though single readings can be large; an effect the other way counts as inactive or inconclusive.
# Columns and labels:
# [1] = qHTS assay to identify small molecule antagonists of the estrogen related receptor (ERR) signaling pathway from Tox21 library - cell viability counter screen (AID 1224834); further: nearly all actives have a fitted effect of over 30% in size; further: potency means the concentration at half of the fitted maximal effect
# Outline: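 In this quantitative HTS format, ERR cells receive compounds in DMSO and are incubated for 17.5 h at 37 C. Live-cell protease activity is then detected with CellTiter-Fluor.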
# [2] = biological target: Luciferin 4-monooxygenase (Photinus pyralis) (UniProt P08659); test: qHTS assay to identify small molecule inhibitors of firefly luciferase (AID 1224835); further: nearly all actives have a fitted effect of over 25% in size; further: potency means the concentration at half of the fitted maximal effect; on activity change, negative = inhibition: series mostly up to about 120 µM
# Outline: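 Inhibition of purified Photinus luciferase is measured by luminescence. Substrate levels (D-luciferin, ATP) sit at their KM values. Each compound is tested in a concentration series.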
# [3] = qHTS assay to identify small molecule agonists of the constitutive androstane receptor (CAR) signaling pathway - cell viability counter screen (AID 1224836); further: nearly all actives have a fitted effect of over 45% in size; further: potency means the concentration at half of the fitted maximal effect; on viability change, negative = cytotoxic: series mostly up to about 92 µM
# Outline: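 HepG2-CYP2B6-hCAR, 2500 cells/well, 4 h pre-incubation; cpd 15 conc + PK11195 0.75 uM final; 23 h, 37 C/5% CO2; CellTiter-Fluor, fluorescence.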
# [4] = qHTS assay to identify small molecule antagonists of the constitutive androstane receptor (CAR) signaling pathway - cell viability counter screen (AID 1224837); further: nearly all actives have a fitted effect of over 45% in size; further: potency means the concentration at half of the fitted maximal effect; on activity change, negative = cytotoxicity: series mostly up to about 92 µM
# Outline: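 In quantitative HTS format, compounds at 15 concentrations were applied to HepG2 cells double-transfected with hCAR and CYP2B6-2.2kb under 50 nM CITCO stimulation; live-cell protease activity was read after 23 hr via CellTiter-Fluor.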
# [5] = biological target: Nuclear receptor subfamily 1 group I member 3 (Homo sapiens) (UniProt Q14994); test: qHTS assay to identify small molecule agonists of the constitutive androstane receptor (CAR) signaling pathway (AID 1224839); further: nearly all actives have a fitted effect of over 15% in size; further: potency means the concentration at half of the fitted maximal effect;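 on activation: HepG2 cells stably carrying human CAR and a CYP2B6 luciferase reporter; series mostly up to about 92 µM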
# Outline: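 HepG2-CYP2B6-hCAR cells, 2500/well, 4 h pre-incubation; compounds 15 conc.; PK11195 0.75 uM final; 24 h, 37 C/5% CO2; ONE-Glo luciferase read.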
# [6] = qHTS assay to identify small molecule antagonists of the estrogen related receptor signaling pathway with the pleiotropic PPARgamma coactivator (PGC) from Tox21 10K library - cell viability counter screen (AID 1224840; active means well fitted cell-killing curve with a large enough effect in the repeat runs, not every such curve was filed as active; further: nearly all actives have a fitted effect of over 40% in size; further: potency means the concentration at half of the fitted maximal effect)
# Outline: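 Viability counter screen, PGC/ERR cells: 17.5 h compound exposure at 37 C, CellTiter-Fluor fluorescence endpoint.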
# [7] = qHTS assay to identify small molecule antagonists of the estrogen related receptor signaling pathway with the pleiotropic PPARgamma coactivator (PGC) from Tox21 10K library (AID 1224841; call rule not given here; further: actives are mostly falling curves and most rising ones were filed inactive; nearly all actives have a fitted effect of over 50% in size; further: potency means the concentration at half of the fitted maximal effect; on activity, negative = inhibition: series mostly up to about 92 µM)
# Outline: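 In the PGC/ERR line, DMSO solutions of test chemicals are pin-delivered to 2,000 cells/well six hours after dispensing. Following eighteen hours' incubation, One-Glo reagent is added and luminescence recorded.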
# [8] = qHTS assay to identify small molecule agonists of the estrogen related receptor signaling pathway with the pleiotropic PPARgamma coactivator (PGC) from Tox21 10K library (AID 1224842); further: nearly all actives have a fitted effect of over 15% in size
# Outline: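 Luminescence from One-Glo (30 min, room temperature) measured after PGC/ERR cells had 18 h at 37 C with pinned compound (23 nL in DMSO). Cells had been seeded at 2,000 per well and pre-incubated 6 h.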
# [9] = biological target: Thyrotropin receptor (Homo sapiens) (UniProt P16473); test: qHTS assay to identify small molecule agonists of the thyroid stimulating hormone receptor (TSHR) signaling pathway (AID 1224843; calls by dose curve; further: nearly all actives have a fitted effect of over 45% in size)
# Outline: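 Agonist activity read as cAMP rise via d2/cryptate HTRF competition, 1 h room-temperature detection, in HEK293 cells expressing TSHR. Fifteen-point titrations, each run in triplicate, with a 30 min room-temperature incubation beforehand.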
# Chain of Luciferin 4-monooxygenase (Photinus pyralis) (P08659 whole entry, looked up): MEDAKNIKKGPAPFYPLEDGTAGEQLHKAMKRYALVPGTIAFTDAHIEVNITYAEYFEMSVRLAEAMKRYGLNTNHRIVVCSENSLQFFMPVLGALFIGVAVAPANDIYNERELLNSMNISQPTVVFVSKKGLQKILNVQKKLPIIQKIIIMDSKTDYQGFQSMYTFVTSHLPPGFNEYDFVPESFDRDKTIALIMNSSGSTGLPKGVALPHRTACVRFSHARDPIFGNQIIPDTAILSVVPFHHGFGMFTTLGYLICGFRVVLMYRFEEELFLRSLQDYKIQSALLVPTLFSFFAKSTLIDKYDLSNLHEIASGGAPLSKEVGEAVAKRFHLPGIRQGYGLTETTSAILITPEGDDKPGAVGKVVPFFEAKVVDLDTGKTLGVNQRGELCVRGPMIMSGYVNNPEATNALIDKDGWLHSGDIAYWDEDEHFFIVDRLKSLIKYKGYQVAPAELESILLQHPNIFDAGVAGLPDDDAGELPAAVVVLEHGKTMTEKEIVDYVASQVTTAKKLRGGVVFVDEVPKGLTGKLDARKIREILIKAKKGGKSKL
# Chain of Thyrotropin receptor (Homo sapiens) (P16473 whole entry, looked up): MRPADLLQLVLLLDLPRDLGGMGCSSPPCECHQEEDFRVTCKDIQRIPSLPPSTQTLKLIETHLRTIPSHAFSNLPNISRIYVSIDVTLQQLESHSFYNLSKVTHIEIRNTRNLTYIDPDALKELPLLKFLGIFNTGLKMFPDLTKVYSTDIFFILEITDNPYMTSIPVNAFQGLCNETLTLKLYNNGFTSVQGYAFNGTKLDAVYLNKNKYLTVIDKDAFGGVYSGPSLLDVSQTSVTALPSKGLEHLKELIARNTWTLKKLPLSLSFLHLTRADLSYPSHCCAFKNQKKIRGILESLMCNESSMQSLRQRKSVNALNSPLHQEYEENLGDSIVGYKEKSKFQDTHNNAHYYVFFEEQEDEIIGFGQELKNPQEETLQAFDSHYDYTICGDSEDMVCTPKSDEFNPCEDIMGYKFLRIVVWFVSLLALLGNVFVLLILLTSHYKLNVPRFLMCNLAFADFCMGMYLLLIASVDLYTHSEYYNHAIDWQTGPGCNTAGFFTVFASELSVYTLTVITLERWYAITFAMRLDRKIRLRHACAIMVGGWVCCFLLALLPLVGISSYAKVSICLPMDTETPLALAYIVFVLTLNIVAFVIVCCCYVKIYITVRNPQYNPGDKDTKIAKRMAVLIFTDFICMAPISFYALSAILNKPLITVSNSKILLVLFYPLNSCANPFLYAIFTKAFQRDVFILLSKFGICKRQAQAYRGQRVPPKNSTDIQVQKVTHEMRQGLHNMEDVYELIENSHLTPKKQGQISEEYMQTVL
# Chain of Nuclear receptor subfamily 1 group I member 3 (Homo sapiens) (Q14994 whole entry, looked up): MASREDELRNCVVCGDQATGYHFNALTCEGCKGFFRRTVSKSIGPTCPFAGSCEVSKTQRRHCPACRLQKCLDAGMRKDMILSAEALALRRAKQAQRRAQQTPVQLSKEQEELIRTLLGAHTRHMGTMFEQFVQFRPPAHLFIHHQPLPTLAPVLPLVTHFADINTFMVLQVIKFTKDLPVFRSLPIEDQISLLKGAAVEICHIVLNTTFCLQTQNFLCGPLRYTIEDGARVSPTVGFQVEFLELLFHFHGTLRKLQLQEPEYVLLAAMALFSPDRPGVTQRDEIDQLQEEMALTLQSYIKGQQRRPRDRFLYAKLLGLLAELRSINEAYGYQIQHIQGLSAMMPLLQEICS
compound,measurement,setting,value
CO[C@@H]1[C@H](OC(=O)/C=C/C=C/C=C/C=C/C(=O)O)CC[C@]2(CO2)[C@H]1[C@@]1(C)O[C@@H]1CC=C(C)C,Potency,[1],inactive
same,Potency,[2],inactive
same,Potency,[3],inactive
same,Potency,[4],inactive
same,Potency,[5],inactive
same,Potency,[6],inactive
same,Potency,[7],inactive
same,Potency,[8],inactive
same,Potency,[9],inactive
C1CCCNCCC1,Potency,[1],inactive
same,Potency,[2],inactive
same,Potency,[3],inactive
same,Potency,[4],inactive
same,Potency,[6],inactive
same,Potency,[7],4.32 µM (active)
same,Potency,[8],inactive
same,Potency,[9],inactive
C=C(C)C(=O)OCC,Potency,[1],inactive
same,Potency,[2],inactive
same,Potency,[3],inactive
same,Potency,[4],inactive
same,Potency,[6],inactive
same,Potency,[7],inactive
same,Potency,[8],inactive
same,Potency,[9],inactive
CCCCC,Potency,[1],inactive
same,Potency,[2],inactive
same,Potency,[3],inactive
same,Potency,[4],inactive
same,Potency,[6],inactive
same,Potency,[9],inactive
Brc1c2ccccc2c(Br)c2ccccc12,"viability change, negative = cytotoxic",[1],-0.56% [at 8.39 µM]
same,"activity change, negative = inhibition",[2],2.43% [at 10.5 µM]
same,"viability change, negative = cytotoxic",[3],3.16% [at 8.39 µM]
same,"activity change, negative = cytotoxicity",[4],6.42% [at 8.39 µM]
same,activation,[5],11.6% [at 8.39 µM]
same,"viability change, negative = cytotoxic",[6],6.16% [at 8.39 µM]
same,"activity, negative = inhibition",[7],52.5% [at 8.39 µM]
same,activation,[8],2.94% [at 8.39 µM]
same,activation,[9],-2.14% [at 8.39 µM]
O=C(OCCc1ccccc1)c1ccccc1,Potency,[1],inactive
same,Potency,[2],1 µM (active)
same,Potency,[3],inactive
same,Potency,[4],inactive
same,Potency,[5],inactive
same,Potency,[6],inactive
same,Potency,[9],inactive
Nc1ccc(N)c2c1C(=O)c1ccccc1C2=O,Potency,[1],15.4 µM (active)
same,Potency,[2],17.8 µM (active)
same,Potency,[3],17.2 µM (active)
same,Potency,[4],15.4 µM (active)
same,Potency,[5],inactive
same,Potency,[6],19.3 µM (active)
same,Potency,[7],24.3 µM (active)
same,Potency,[8],inactive
CC(COCCO)OCCO (configuration not stated),Potency,[1],inactive
same,Potency,[2],inactive
same,Potency,[3],inactive
same,Potency,[4],inactive
same,Potency,[6],inactive
same,Potency,[7],inactive
same,Potency,[8],inactive
same,Potency,[9],inactive
C/C(=C(\CCOP(=O)(O)O)SC(=O)c1ccccc1)N(C=O)Cc1cnc(C)nc1N,"viability change, negative = cytotoxic",[1],0.62% [at 8.39 µM]
same,"activity change, negative = inhibition",[2],0.277% [at 10.5 µM]
same,"viability change, negative = cytotoxic",[3],-1.07% [at 8.39 µM]
same,"activity change, negative = cytotoxicity",[4],5.24% [at 8.39 µM]
same,"viability change, negative = cytotoxic",[6],-2.4% [at 8.39 µM]
same,activation,[9],-3.96% [at 8.39 µM]
CCCCCC[C@@H](O)C/C=C\CCCCCCCC(=O)OC,Potency,[1],inactive
same,Potency,[2],inactive
same,Potency,[3],inactive
same,Potency,[4],inactive
same,Potency,[6],inactive
same,Potency,[7],inactive
same,Potency,[8],inactive
same,Potency,[9],inactive
CC(CSC(=O)c1ccccc1)C(=O)N1C[C@@H](Sc2ccccc2)C[C@H]1C(=O)O (some centres not stated),"viability change, negative = cytotoxic",[1],7.27% [at 19 µM]
same,"activity change, negative = inhibition",[2],0.3% [at 23.6 µM]
same,"viability change, negative = cytotoxic",[3],5.15% [at 19 µM]
same,"activity change, negative = cytotoxicity",[4],0% [at 19 µM]
same,"viability change, negative = cytotoxic",[6],17.4% [at 19 µM]
same,"activity, negative = inhibition",[7],1.67% [at 19 µM]
same,activation,[8],0.512% [at 19 µM]
same,activation,[9],-0.691% [at 19 µM]
O=C(c1ccc(F)cc1)C1CCN(CCn2c(=S)[nH]c3ccccc3c2=O)CC1,Potency,[1],29.8 µM (active)
same,Potency,[2],inactive
same,Potency,[3],inactive
same,Potency,[4],inactive
same,Potency,[5],inactive
same,Potency,[7],26.6 µM (active)
same,Potency,[8],inactive
same,Potency,[9],inactive
CC(=O)OC[C@H]1O[C@@H](n2ncc(=O)[nH]c2=O)[C@H](OC(C)=O)[C@@H]1OC(C)=O,Potency,[1],inactive
same,Potency,[2],inactive
same,Potency,[3],inactive
same,Potency,[4],inactive
same,Potency,[5],inactive
same,Potency,[6],inactive
same,Potency,[9],inactive
CCOc1ccc(N=Nc2ccc(/C=C/c3ccc(N=Nc4ccc(OCC)cc4)cc3S(=O)(=O)O)c(S(=O)(=O)O)c2)cc1,Potency,[1],24 µM (active)
same,Potency,[2],inactive
same,Potency,[3],24 µM (active)
same,Potency,[4],21.4 µM (active)
same,Potency,[5],inactive
same,Potency,[6],47.8 µM (active)
same,Potency,[9],inactive
Nc1ccc(S(=O)(=O)Nc2ccccc2)cc1,Potency,[1],inactive
same,Potency,[2],inactive
same,Potency,[3],inactive
same,Potency,[4],inactive
same,Potency,[5],inactive
same,Potency,[6],inactive
same,Potency,[9],inactive
O=[N+]([O-])c1ccc(NCCO)c(OCCO)c1,Potency,[1],30.7 µM (active)
same,Potency,[2],inactive
same,Potency,[3],43.3 µM (active)
same,Potency,[4],48.6 µM (active)
same,Potency,[6],48.6 µM (active)
same,Potency,[7],inactive
same,Potency,[8],inactive
c1ccc(-c2ccccn2)nc1,Potency,[1],inactive
same,Potency,[2],inactive
same,Potency,[3],inactive
same,Potency,[4],inactive
same,Potency,[6],inactive
same,Potency,[8],inactive
same,Potency,[9],inactive
C=CCOC(=O)CCC1CCCCC1,Potency,[1],inactive
same,Potency,[2],inactive
same,Potency,[3],inactive
same,Potency,[4],inactive
same,Potency,[5],inactive
same,Potency,[7],inactive
same,Potency,[8],inactive
same,Potency,[9],inactive
CN(C)CCN(Cc1ccccc1)c1ccccn1,Potency,[1],inactive
same,Potency,[2],inactive
same,Potency,[3],inactive
same,Potency,[4],inactive
same,Potency,[6],inactive
same,Potency,[9],inactive
CCOC(=O)Cc1cccc2ccccc12,Potency,[1],inactive
same,Potency,[2],inactive
same,Potency,[3],inactive
same,Potency,[4],inactive
same,Potency,[5],30.6 µM (active)
same,Potency,[6],inactive
same,Potency,[7],inactive
same,Potency,[8],inactive
COC(C)OC,Potency,[1],inactive
same,Potency,[2],inactive
same,Potency,[3],inactive
same,Potency,[4],inactive
same,Potency,[6],inactive
same,Potency,[7],inactive
same,Potency,[8],inactive
same,Potency,[9],inactive
NCC(=O)O,"viability change, negative = cytotoxic",[1],2.45% [at 19 µM]
same,"activity change, negative = inhibition",[2],-0.476% [at 23.6 µM]
same,"viability change, negative = cytotoxic",[3],-11.9% [at 19 µM]
same,"activity change, negative = cytotoxicity",[4],-8.8% [at 19 µM]
same,"viability change, negative = cytotoxic",[6],0.187% [at 19 µM]
C=CCOc1ccccc1OCC(O)CNC(C)C (configuration not stated),Potency,[1],inactive
same,Potency,[2],inactive
same,Potency,[3],inactive
same,Potency,[4],inactive
same,Potency,[5],inactive
same,Potency,[6],inactive
same,Potency,[7],inactive
same,Potency,[8],inactive
C[N+]1(C)CCC(OC(=O)C(O)(c2ccccc2)C2CCCC2)C1 (configuration not stated),Potency,[1],inactive
same,Potency,[2],inactive
same,Potency,[3],inactive
same,Potency,[4],inactive
same,Potency,[5],inactive
same,Potency,[9],inactive
O=C(O)c1ccccc1Cl,Potency,[1],inactive
same,Potency,[2],inactive
same,Potency,[3],inactive
same,Potency,[4],inactive
same,Potency,[6],inactive
same,Potency,[9],inactive
Cc1cccc(C)c1OCC(=O)N[C@@H](Cc1ccccc1)[C@@H](O)C[C@H](Cc1ccccc1)NC(=O)[C@H](C(C)C)N1CCCNC1=O,Potency,[1],21.1 µM (active)
same,Potency,[2],inactive
same,Potency,[3],18.8 µM (active)
same,Potency,[4],13.3 µM (active)
same,Potency,[6],33.5 µM (active)
same,Potency,[7],13.3 µM (active)
same,Potency,[8],inactive
same,Potency,[9],inactive
Cc1ccc(C(=O)Oc2ccc(C(O)CNC(C)(C)C)cc2OC(=O)c2ccc(C)cc2)cc1 (configuration not stated),Potency,[1],inactive
same,Potency,[2],inactive
same,Potency,[3],inactive
same,Potency,[4],inactive
same,Potency,[6],inactive
CCCCCCCCO[C@@H]1O[C@H](CO)[C@@H](O)[C@H](O)[C@H]1O,Potency,[1],inactive
same,Potency,[2],inactive
same,Potency,[3],inactive
same,Potency,[4],inactive
same,Potency,[6],inactive
same,Potency,[9],inactive
